# Screening results deposited in PubChem by several laboratories.
# In the library only some 0.93% were active in any assay of this set; here they are far more common.
# Jurkat NFkB inh: inhibitors of induced NF-kB luciferase reporter, primary screen, TCR NF-kB activation inhibitor project, cell-based, luminescence, uHTS | Jurkat, PMA/ionomycin-induced NF-kB luciferase reporter | inhibition, % at 4 µM | 330,000 tested, 0.53% active; in the data active means inhibition above about 50%
# HIF act: HIF pathway transcriptional activators, primary screen, cell-based, U2OS HRE-luciferase, luminescence; AID 1910, 2009; activation, % at 7.5 µM (by protocol); U2OS HRE-luciferase reporter; normalized: DMSO 0%, desferrioxamine 100%; 300,000 tested, 0.32% active;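 active means mean activation of at least 10% of the iron chelator positive control signal, with at least half of replicates also reaching 10%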
# F508del corr: F508del CFTR correction, initial screen, CFBE line, single point; CFBE cells, YFP halide quenching; stimulated with forskolin plus potentiator P3; % fluorescence drop versus neutral controls; activity (quench increase), % at 7.58 µM; 350,000 tested, 0.36% active; AID 720511, 2013;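 active means mean added fluorescence quench of at least 8% versus neutral control, with both replicates also reaching 8%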;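 further: cells transiently co-express mutant CFTR-F508del with the halide-sensitive YFP; corrector assay measuring rescue of mutant channel to the surface after 24 h compound exposure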
# 697 NFkB inh: inhibitors of PMA/ionomycin-induced NF-kB reporter, 697 cells, primary screen, B-cell NF-kB inhibitor project, cell-based, luminescence, uHTS; 697 B-cell NF-kB luciferase reporter, 16 h; 330,000 tested, 0.33% active; inhibition, % at 4 µM; in the data active means inhibition above about 35%
# 697 NFkB conf: PMA/ionomycin-induced NF-kB reporter inhibitors, 697 retest, confirmation, B-cell NF-kB inhibitor project, cell-based, luminescence, single concentration | inhibition, % at 4 µM | AID 449746, 2010 | 697 B-cell NF-kB luciferase, 16 h | shares compounds with 697 NFkB inh | 2,000 tested, 35% active; in the data active means inhibition mostly above about 28%, no sharp cut-off; inactive means mostly below about 22%
# Numbers without * were called inactive; i = inactive; x = not tested or not shown.
SMILES,Jurkat NFkB inh,HIF act,F508del corr,697 NFkB inh,697 NFkB conf
CNc1ncc(C(=O)c2ccc(-c3ccccc3)cc2)s1,-120,3,0,-350,-178
CCCc1nc2oc3cc(OC)ccc3c(=O)c2c(=O)n1Cc1ccco1,5,0,x,13,x
O=C1c2cccc3c([N+](=O)[O-])ccc(c23)C(=O)N1O,15,-7,1,3,x
Cc1nc(SC(C)C(=O)NCC2CCCO2)c2cc(-c3ccccc3)sc2n1 (stereo not drawn),-67,-14,2,i,i
C[C@]12CC[C@@H]3c4ccc(OC(=O)c5ccccc5)cc4CC[C@H]3[C@@H]1CC[C@@H]2O,15,0,3,8,x
O=C(CC(F)(F)F)N1C[C@@H]2[C@H](c3ccccc31)[C@@H](CO)N2C(=O)c1cccnc1,x,x,-1,x,x
C[C@@H]1CN([C@H](C)CO)C(=O)c2cc(C#CC3CC3)cnc2O[C@@H]1CN(C)S(C)(=O)=O,x,x,2,x,x
O=C(C1CCCC1)N1CC(=O)N2[C@@H](CO)[C@H](c3ccc(-c4ccccc4F)cc3)[C@@H]2C1,x,x,-1,x,x
Cc1ccc(C(=O)CSc2nnc(COc3cccc(C)c3)o2)cc1,-4,-1,x,49*,57*
CC(=O)Nc1ccc(S(=O)(=O)N2CCC(c3nc4ccc(C)cc4[nH]3)CC2)cc1,13,0,x,38*,15
Cc1cc(C(=O)Cn2cc(C(F)(F)F)ccc2=O)c(C)n1-c1ccccc1,16,1,x,-18,x
C[C@H](CO)N1C[C@H](C)[C@H](CN(C)Cc2ccc(Oc3ccccc3)cc2)OCc2ccccc2-c2c(n(C)c3ccccc23)C1=O,x,x,-2,x,x
O=C(Cc1ccccc1)N1CC(=O)N2[C@H](CO)[C@@H](c3ccc(-c4ccc(F)cc4)cc3)[C@@H]2C1,x,x,6,x,x
O=C(c1ccccn1)N1CC2(C1)[C@@H](c1ccccc1)[C@H](CO)N2C(=O)C1CCC1,x,x,-2,x,x
COc1ccc(C#Cc2cnc3c(c2)C(=O)N([C@H](C)CO)C[C@H](C)[C@@H](CN(C)C(=O)CC2CC2)O3)cc1,x,x,0,x,x
Cc1ccc(-c2cc3onc(-c4ccccc4)c3c(=O)n2C)cc1,-100,x,-1,-346,-385
N=C1/C(=C\c2ccc(-c3cc(Cl)cc(Cl)c3)o2)C(=O)N=C2SC=C(c3ccccc3)N12,-21,0,x,-25,x
COC(=O)c1c(-c2ccccc2)csc1NC(=O)c1c(-c2ccccc2)noc1C,-44,-2,0,i,i
COc1ccc(CC(=O)Nc2cccc(-c3ccc4nnc(C)n4n3)c2)cc1,20,0,-2,35,29*
COc1cccc(OC)c1C(=O)Nc1cc(Cl)ccc1N1CCOCC1,-9,0,x,39*,-4
COc1ccc(-c2csc3nc(-c4cccnc4)nc(N4CCC(C(N)=O)CC4)c23)cc1OC,15,0,x,39*,26*
CCCNC(=O)C[C@H]1CC[C@@H]2[C@H](COc3ccc(NC(=O)c4ccc5c(c4)OCO5)cc3C(=O)N2C)O1,x,x,0,x,x
CCc1cc2c(-c3ccccc3)cc(=O)oc2cc1OC(C)C(=O)NCC1CCC(C(=O)O)CC1 (stereo not drawn),-12,0,-3,41*,19
C[C@H](CO)N1C[C@H](C)[C@H](CN(C)C(=O)Nc2ccccc2)Oc2cc(C#C[C@@H](C)O)ccc2S1(=O)=O,x,x,-1,x,x
CCCC(=O)Nc1ccc2c(c1)OC[C@@H](C)N(CCC)C[C@H](C)[C@H](OC)CN(C)C2=O,x,x,-3,x,x
SMILES,Jurkat NFkB inh,HIF act,F508del corr,697 NFkB inh,697 NFkB conf
O=C(Cc1n[nH]c(=O)c2ccccc12)OCC(=O)c1ccc(F)cc1,-3,0,1,21,x
C[C@@H]1CN([C@@H](C)CO)C(=O)c2cc(NS(=O)(=O)c3ccc(F)cc3)ccc2O[C@@H](C)CCCCO[C@H]1CN(C)C,x,x,-2,x,x
COc1ccc(C(=O)Nc2nc3c(s2)CCCC3)cc1S(=O)(=O)N1CCCc2ccccc21,-48,-1,x,i,i
CN=c1scc(C)n1/N=C/c1ccc2c(c1)OCO2,-131,0,x,-273,-262
CC1CCN(c2c(NCc3ccc(C(=O)N4c5ccccc5CC4C)cc3)c(=O)c2=O)CC1 (stereo not drawn),22,0,-1,43*,39*
COC(=O)c1cc(NC(=O)Nc2cc(OC)ccc2OC)cc(C(=O)OC)c1,7,1,x,39*,34*
Cc1nc2cc(-c3cccc(F)c3)nn2c(C)c1CCC(=O)NC(C)c1ccc2c(c1)OCCO2 (stereo not drawn),-3,-1,1,19,x
COc1ccc(S(=O)(=O)N(C)C[C@H]2OCCCC[C@H](C)Oc3ccc(NC(=O)c4ccccc4)cc3C(=O)N([C@H](C)CO)C[C@H]2C)cc1,x,x,-4,x,x
O=C(NCc1ccccc1)C1CCN(S(=O)(=O)N2CCOCC2)CC1,-5,0,x,41*,-4
CCOc1ccc(-c2cc(CCCC(=O)NCCCOC)no2)cc1,-2,-3,x,53*,32*
N=C1C(c2nc3ccccc3s2)=C(O)CN1C1CCCCC1,-124,2,x,-271,-88
O=C(Nc1ccccc1F)N1CC(=O)N2[C@@H](CO)[C@@H](c3ccc(C#Cc4ccccc4)cc3)[C@@H]2C1,x,x,0,x,x
CCC(=O)N1CC2(CCN(S(C)(=O)=O)CC2)c2c(n(C)c3cc(OC)ccc23)[C@H]1CO,x,x,0,x,x
COc1ccc(-n2c(SCC(=O)Nc3ncc(Cl)cc3Cl)nc3ccccc32)cc1,-65,-1,x,i,i
N/C(=N/OC(=O)c1cccc([N+](=O)[O-])c1)c1cccc([N+](=O)[O-])c1,-48,2,2,-18,x
COCCNc1nc(N)c([N+](=O)[O-])c(NC2CCCCC2)n1,13,0,5,-26,x
CC(=NNC(=S)N1CCCCC1)c1ccccn1,x,x,6,x,x
CCOC(=O)c1c(N)sc(C(=O)Nc2ccc3c(c2)OCO3)c1C,-90,-2,x,-258,-265
CCN(CC)S(=O)(=O)c1ccc(N2CCOCC2)c(NC(=O)c2[nH]c(C)c(C(C)=O)c2C)c1,-2,x,-6,48*,46*
Cc1ccc(CNC(=O)c2ccc(N3CCCC3=O)cc2)cc1,-3,0,x,7,x
Cc1ccc(C(=O)Nc2cccc(NC(=O)c3ccc(C)c([N+](=O)[O-])c3)n2)cc1[N+](=O)[O-],1,-1,5,-5,x
COc1ccc(/C=N/Nc2cc(C)nc3ccccc23)cc1,-55,2,-1,-38,x
C[C@@H]1CCCCO[C@H](CN(C)C(=O)Nc2ccc3c(c2)OCO3)[C@H](C)CN([C@H](C)CO)C(=O)c2cc(NC(=O)NC3CCCCC3)ccc2O1,x,x,1,x,x
CCCCOc1ccc(NC(=O)C(=O)NCCCn2ccnc2)cc1,10,0,x,54*,58*
Cc1ccc(-c2nnc(SCC(=O)N/N=C/c3ccccc3C(=O)O)n2-c2ccc(C)cc2)cc1,-9,-1,-3,19,x
CNC(=O)C[C@@H]1CC[C@H]2[C@H](COc3ccc(NC(=O)Nc4cc(C)cc(C)c4)cc3C(=O)N2C)O1,x,x,2,x,x
O=C(O)c1ccccc1N=Cc1c(O)n(-c2nccs2)c(=O)c2ccccc12,19,2,-2,42*,12
